# Cruzain Triton: blocks cruzain activity in presence of Triton detergent. P25779. purified cruzain, Z-FR-AMC fluorescence, 0.01% Triton. Potency, µM, inactives show max response, negative = inhibition, hits mostly inhibitors. hit rate 0.43% among 200,000. AID 1478;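 note: plate controls were neutral wells for no effect and buffer without enzyme for full effect; nearly all actives have a fitted effect of over 40% in size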
# Target sequence (P25779 123-467 limits assumed): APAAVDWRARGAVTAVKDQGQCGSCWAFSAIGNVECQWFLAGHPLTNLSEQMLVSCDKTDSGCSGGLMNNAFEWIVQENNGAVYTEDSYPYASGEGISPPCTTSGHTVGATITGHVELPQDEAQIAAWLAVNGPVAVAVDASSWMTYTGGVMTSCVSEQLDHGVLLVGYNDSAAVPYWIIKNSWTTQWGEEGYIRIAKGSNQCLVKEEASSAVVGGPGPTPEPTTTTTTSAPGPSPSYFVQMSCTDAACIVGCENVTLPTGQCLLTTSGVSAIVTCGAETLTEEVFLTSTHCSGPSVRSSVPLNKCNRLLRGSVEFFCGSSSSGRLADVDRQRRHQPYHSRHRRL
#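 Read-out: AMC fluorescence (360 nm excitation, 450 nm emission), four reads over 2 min, first-to-third difference used. Conditions: cruzain 1.5 nM, Z-FR-AMC 2 uM, pH 5.5 acetate, 5 mM DTT, 0.01% Triton X-100.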
# Cruzain inh noDet: inhibitors of Trypanosoma cruzi cruzain without detergent; P25779; purified cruzain, Z-FR-AMC fluorescence, no detergent; Potency, µM, inactives show max response, negative = inhibition, hits mostly inhibitors; hit rate 2.3% among 200,000; AID 1476;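 note: plate controls were enzyme without inhibitor for no effect and buffer without enzyme for full effect; nearly all actives have a fitted effect of over 40% in size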
#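 Purified cruzain at 1.5 nM, pre-incubated 15 min with compound at room temperature in 100 mM sodium acetate pH 5.5, 5 mM DTT, 0.00005% Triton X-100. Reaction started with 2 uM Z-FR-AMC; AMC fluorescence increase over 60 s gives rate.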
# Starred values were filed as active, the others as inactive; ? = inconclusive. Compounds with a hit are over-represented: about 2.4% of the library has one in this group of screens. Calls come from the whole dose curve; as a rule, active = well fitted curve in the direction sought with a large enough effect; inconclusive = small, poorly fitted or top-dose-only effect, or another doubt; inactive = no such curve, though single readings can be large; an effect the other way counts as inactive or inconclusive. Potency is the fitted concentration of half-maximal effect.
SMILES,Cruzain Triton,Cruzain inh noDet
CCc1ccc(NCc2cc3cc4c(cc3n(CC(=O)Nc3ccc(F)cc3)c2=O)OCCO4)cc1,-7.9%,20µM*
CCCCc1ccc(/C=C2/C(=O)ON=C2c2ccccc2)s1,-14.7%,-5.8%
Cc1ccc(CN2C(=O)C3(c4ccccc42)N(c2ccc(C)c(Cl)c2)C(=O)CS3(=O)=O)cc1 (stereo unspecified),-4.0%,1.26µM*
CCCOc1ccc(NC(=O)C2CC(=O)N/C(=N/N=C(C)/C=C/c3ccc(N(C)C)cc3)S2)cc1 (stereo unspecified),-16.4%,25.1µM*
Cc1ccc(NC(=O)NC(=O)COc2ccc(Cl)cc2Cl)c(C)c1,0.2%,12.6µM*
Cc1[nH]n(-c2ncc(-c3ccccc3)s2)c(=O)c1C(c1ccc(Br)cc1)C(C#N)C#N (stereo unspecified),?,12.6µM*
CSCCC(NC(=O)c1ccc([N+](=O)[O-])cc1Cl)C(=O)OCC(=O)C12CC3CC(CC(C3)C1)C2 (stereo unspecified),28.2µM*,25.1µM*
Cc1ccc(C)n1N1C(=O)/C(=C\c2ccc(Cl)cc2)SC1=S,-5.6%,?
COc1cccc(Nc2ncc3ncc(=O)n(Cc4cccs4)c3n2)c1,-1.9%,1.5%
O=C(Nc1ccc(Br)cn1)c1cccc(-c2cc3ccccc3oc2=O)c1,-12.2%,?
NC(=O)CSc1nc2ccccc2n1Cc1ccccc1,-3.7%,-3.4%
Cc1ccc(C)c2c(SC(C)C(=O)NCc3ccco3)nc(-c3ccccc3)nc12 (stereo unspecified),-7.6%,3.98µM*
N=c1oc2ccccc2cc1-c1nc(-c2ccccc2)cs1,-14.5%,?
O=S(=O)(c1ccc(-n2cnnn2)cc1)N1CCN(c2cccc(C(F)(F)F)c2)CC1,-1.3%,?
COC(=O)N[C@@H](c1cccc(C)c1)[C@@H](C)[N+](=O)[O-],2.4%,-3.2%
Cc1ccc(OCCSc2nc3ccccc3n2CC(=O)N2CCOCC2)cc1,0.9%,-1.5%
CC(=O)Nc1ccc(NC(=O)Cn2c(-c3ccc(F)cc3)cnc2SCC(=O)Nc2c(C)cccc2C)cc1,1.3%,20µM*
O=C1N/C(=C/c2ccc(N3CCCC3)cc2)C(=O)N1c1ccccc1,-6.0%,3.16µM*
CCCCc1nc2ccccc2n2c(-c3ccc(OC)cc3)c3c(=O)n(C)c(=O)n(C)c3c12,-2.5%,-4.9%
CCOC(=O)C(CC)Sc1nnc2c3cc(C)ccc3n(C)c2n1 (stereo unspecified),-13.0%,?
CN(C)CCCN=c1c2ccccc2n(C)c2[nH]c(=O)n(C)c(=O)c12,1.2%,0.2%
O=C(Nc1ccc(N2CCOCC2)cc1)c1ccc2nc(-c3ccco3)c(-c3ccco3)nc2c1,-5.7%,-3.5%
CC(C)(C)OC(=O)N1CCC(c2c(C(=O)NCCN3CCOCC3)cnn2-c2ccc(F)cc2)CC1,-0.1%,23.0%
COc1ccc(-c2csc(Nc3cccnc3)n2)cc1OC,1.8%,-9.3%
N#Cc1c(NC(=O)COC(=O)C2CC3C=CC2C3)oc(-c2ccccc2)c1-c1ccccc1 (stereo unspecified),-6.7%,7.94µM*
SMILES,Cruzain Triton,Cruzain inh noDet
O=C(N/N=C/c1ccccc1)c1ccc(CN2C(=O)c3cccc4cccc2c34)cc1,-1.7%,-68.1%
CN=C1N[C@H](c2ccccc2)N(c2ccccc2)S1,0.5%,10.8%
O=c1oc2ccc(Br)cc2cc1-c1csc(-c2ccc(Cl)cc2)n1,2.1%,-5.7%
O=c1cnc2cnc(N3CCNCC3)nc2n1C1CC1,-12.2%,-16.2%
CCn1c2ccc(C)cc2c2nnc(NN)nc21,-17.3%,-23.8%
Cc1cc(C)c2c(CC(=O)Nc3c(C(=O)c4ccc(F)cc4)oc4ccccc34)coc2c1,-1.2%,-15.3%
COc1ccc(C2CC(c3ccccc3)=NN2c2ccc(N)cc2)cc1 (stereo unspecified),-10.4%,20µM*
O=C(Nc1nccs1)c1cn(-c2ccccc2)nc1-c1ccccc1,-1.1%,-7.0%
O=C(CC1N=C2c3ccccc3N=C(SCc3cccc(Cl)c3)N2C1=O)NCCc1ccccc1 (stereo unspecified),-8.0%,11.0%
O=C(Cc1ccccc1)Nc1ccc(NC(=O)c2cccc(Cl)c2)cc1,0.5%,25.1µM*
CCc1ccc(NC(=O)CC2C(=O)N(c3cccc(C)c3)C(=O)N2Cc2cccc(OC)c2)cc1 (stereo unspecified),-8.2%,9.9%
CCCCN(C)CC(O)Cn1cc(/C=C/C(=O)c2ccc(OCC)cc2)c2ccccc21 (stereo unspecified),-11.6%,-6.6%
Cc1cc(-c2nnc(SCC(=O)c3ccc(Cl)cc3)o2)no1,-4.1%,25.1µM*
O=C(Nc1ccc(N2CCCC2)cc1)c1ccccc1F,-10.3%,20µM*
Cc1ccc(C)c(CN2C(=O)C3(c4ccccc42)N(c2ccc(Cl)cc2)C(=O)CS3(=O)=O)c1 (stereo unspecified),-3.3%,3.16µM*
Oc1c(C=C2N=c3ccccc3=N2)sc(=S)n1C1CCCC1,-4.5%,20µM*
CCCn1c(SCC(=O)c2cc(C)n(-c3ccc4c(c3)OCO4)c2C)n[nH]c1=O,-5.7%,?
COc1ccc(C(c2c(O)cc(C)n(Cc3ccco3)c2=O)N2CCCCC2)cc1OC (stereo unspecified),2.2%,0.8%
CSc1cccc(NC(=O)c2ccc3c(c2)CCCN3S(C)(=O)=O)c1,-5.1%,6.1%
